Screening results (PubChem)
Shown is part of a subset that was picked to be rich in hits.
TbREL1 primary – TbREL1 inhibition, primary screen. 0.49% of 89,000 active. P86926. TbREL1 RNA ligation, FRET fluorescence. inhibition, % at 9.66 µM;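 active = inhibition above the mean inhibition across all screened compounds plus 3 SD, cut at about 11% in these data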;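 note: 0% = plate median of test wells and 100% = NSC42067 control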
Target sequence (P86926 whole entry, looked up): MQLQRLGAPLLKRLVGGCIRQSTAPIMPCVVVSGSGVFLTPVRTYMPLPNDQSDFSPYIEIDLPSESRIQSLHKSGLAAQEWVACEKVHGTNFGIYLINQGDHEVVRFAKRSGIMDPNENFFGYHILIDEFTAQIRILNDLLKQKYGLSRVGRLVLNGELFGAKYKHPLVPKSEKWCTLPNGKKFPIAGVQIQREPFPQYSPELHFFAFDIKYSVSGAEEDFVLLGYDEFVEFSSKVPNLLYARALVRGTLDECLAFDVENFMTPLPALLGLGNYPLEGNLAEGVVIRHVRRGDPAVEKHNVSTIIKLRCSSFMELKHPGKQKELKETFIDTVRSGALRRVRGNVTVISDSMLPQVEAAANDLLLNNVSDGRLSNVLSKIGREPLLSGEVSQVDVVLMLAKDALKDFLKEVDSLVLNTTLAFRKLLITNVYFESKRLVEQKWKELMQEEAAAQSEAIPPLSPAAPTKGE
TbREL1 confirm – TbREL1 inhibition, confirmation. shares compounds with TbREL1 primary. TbREL1 RNA ligation, FRET fluorescence. inhibition, % at 9.66 µM. 37% of 390 active. AID 1117282;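 active = mean inhibition across replicates above a set limit taken from the earlier primary screen, cut at about 11% in these data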;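 note: 0% = REL1 with substrate and DMSO and 100% = REL1 plus control inhibitor NSC42067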
The depositor's hits bear a star.

SMILES | TbREL1 primary | others
CCCCn1cnc2c(oc3ccccc32)c1=O | 2.9
COC[C@@H]1CCCN1c1ccc2c(c1)OCCCN(C1CC1)S2(=O)=O | -2.2
COc1cccc(C(=O)N(CCN2CCOCC2)Cc2ccc(OC)c(OC)c2)c1 | 0.8
CCC(C)[C@H](NC(=O)C1COC(O)([C@H](Cc2ccccc2)NC(=O)[C@@H](NC(=O)OCc2ccccc2)C(C)C)CN1C)C(=O)N[C@H](C(=O)OC)C(C)C (stereo partly drawn) | 1.2
Cc1ccccc1C1CCC2(CC1)CCN(CC[C@@H](O)c1ccccc1)C2=O (stereo partly drawn) | -3.4
COC(=O)C1CCC(CNC(=O)C(Cc2ccc3c(c2)OCO3)NC(C)=O)CC1 (stereo not drawn) | 3.6
CCN(CC)c1ccc(C=NNC(=O)c2cc(-c3ccc(C)c(C)c3)n[nH]2)c(O)c1 | -3.8
Cc1ccc(N2C(=O)c3ccc(C(=O)O)cc3C2=O)cc1C | -0.4
[S-]c1nnc(-c2ccc(Br)cc2)n1-c1ccccc1.[Zn+2] | 23.4* | TbREL1 confirm=16.9*
CC(=O)CSc1nc(N)c(C#N)c(-c2cccs2)c1C#N | 2.7
CCOc1ccc(C(=O)N2CCn3c2nc2ccccc23)cc1 | 0.1
O=S(=O)(c1ccc(Cl)cc1)N1CCN(c2nc(C(F)(F)F)nc3ccccc23)CC1 | -0.5
OC(CNC1Cc2ccccc2C1)COc1ccc(F)cc1 (stereo not drawn) | 4.4
CCC(C)NS(=O)(=O)c1ccc(F)c(C(=O)Nc2c(F)cc(F)cc2Br)c1 (stereo not drawn) | 19.0* | TbREL1 confirm=1.8
O=C(Cc1ccccc1)NC1CCCc2c1cnn2-c1ccc(F)cc1F (stereo not drawn) | 11.4* | TbREL1 confirm=2.0
Nc1[nH]c(C(=O)c2ccccc2)c(-c2ccc(O)cc2)c1C(=O)NCCc1c[nH]c2ccccc12 | -4.6
Nc1ccc(-c2nc3ccc(N)cc3[nH]2)cc1 | 18.4* | TbREL1 confirm=36.3*
O=C(CCS(=O)(=O)c1cc2c(cc1Br)CCN2C(=O)C1CC1)N1CCN(c2ccccn2)CC1 | -1.2
c1ccc(CCn2nnc(-c3ccc(N4CCOCC4)cc3)n2)cc1 | -1.1
C[C@H]1[C@@H](OC(=O)N2CCOCC2)CC[C@@]23CCCN2C(=O)CCC[C@@H]13 | -1.6
CC(C)C1=CC2C3C(=O)N(c4ccccc4)C(=O)C3C1C(=O)C2(C)O (stereo not drawn) | -3.4
Cn1c(N)c(C(=O)CSc2nnc(-c3c[nH]c4ccccc34)n2C2CC2)c(=O)[nH]c1=O | 14.9* | TbREL1 confirm=7.0
Cc1ccc(N(C(=O)Cc2c[nH]c3ccccc23)C(C(=O)NC2CCCCC2)c2ccco2)cc1 (stereo not drawn) | 11.1* | TbREL1 confirm=-2.0
O=C(Nc1cccs1)Nc1c(F)cc(F)cc1Br | -0.3
O=C(c1ccc(Br)o1)N1CCN(Cc2ccc3c(c2)OCO3)CC1 | 27.4*
SMILES | TbREL1 primary | others
CCN1C(=NCc2ccco2)N[C@@H](c2cccc(C(F)(F)F)c2)C(C(=O)OC)=C1C | 4.5
COc1ccc(NS(=O)(=O)c2ccc3c(c2)[C@H]2C=CC[C@H]2[C@@H](c2ccc(C(=O)O)cc2)N3)cc1 | 14.9* | TbREL1 confirm=17.2*
CN(C(=O)CSc1ncnc2sccc12)c1c(N)n(Cc2ccccc2)c(=O)[nH]c1=O | 11.6* | TbREL1 confirm=2.1
COC(=O)C1=C(C)N(Cc2ccccc2C(F)(F)F)C(=NCC2CC2)NC1c1ccc(C(F)(F)F)cc1 (stereo not drawn) | 10.2
Cc1cc(-c2n[nH]c(=S)n2N=Cc2cc(Br)ccc2F)n[nH]1 | -5.0
O=C(O)c1ccc(CSc2nnc(-c3ccncc3)n2-c2ccc(Br)cc2)cc1 | 8.7
CCCCNCCCOc1cc(Cl)ccc1Cl | -1.5
CCOc1ccc(N(CC(=O)Nc2c(C)n(C)n(-c3ccccc3)c2=O)S(=O)(=O)c2cccs2)cc1 | -2.7
CCCOc1ccc(C(F)(F)F)cc1NC(=O)CN1C(=O)C(=O)N(CC)C1=O | -0.1
O=S1(=O)c2c(cccc2N2CCC[C@@H]2CO)OCCCN1C1CC1 | 1.5
O=C(O)COCC(=O)Nc1ccc(-n2cnnn2)cc1 | 12.5* | TbREL1 confirm=7.0
C/C(C=Nn1c(-c2ccc(F)cc2)n[nH]c1=S)=C/c1ccco1 | 4.7
O=C(Nc1ccc(F)cc1)OCc1cn(Cc2ccccc2)nn1 | -1.7
Cc1cc(C)c[n+](CC(=O)c2ccccc2)c1 | 0.6
CCOC(=O)[C@@]12CCC3=C1N(CCC3)C(=O)[C@H](CC(=O)NCc1cccc3ccccc13)C2 | -2.0
Cc1cccc(CNC(=S)OCCN2CCCC23CCC(c2ccccc2)CC3)c1 (stereo not drawn) | -0.3
Cc1cccc(NCC(=O)N/N=C/c2cccc(Br)c2)c1 | 11.7* | TbREL1 confirm=-0.6
CN1CCC(N[C@@H](Cc2ccccc2)C(=O)NCCCc2ccccc2)(C(=O)NCCc2c[nH]c3ccccc23)CC1 | -2.0
COC(=O)C1=C(C)N(Cc2ccccc2)C(=S)NC1c1ccc(-c2ccccc2)cc1 (stereo not drawn) | -5.9
CCCOc1ccc(F)cc1-c1cc(C(=O)Nc2ccc(C)c(NS(C)(=O)=O)c2)[nH]n1 | -1.4
c1ccc(OCCNc2nc(NCC3CC3)nc3cc(-c4ccccc4)sc23)cc1 | 8.8
COC(=O)[C@]12C[C@H](CC(=O)NCc3cccs3)C(=O)N(Cc3cccc4ccccc34)C1=C[C@H](C1CCCC1)O[C@@H]2C | -2.4
Cc1ccc(C(OCC(O)CN2CCCCC2)c2ccccc2)cc1 (stereo not drawn) | 13.0* | TbREL1 confirm=5.5
Cc1ccc(-c2c(C(=O)NC3CCCC3)oc(=O)c3ccccc23)cc1 | -0.7
O=C(N[C@@H](Cc1cccnc1)C(=O)N1CCC[C@H]1C(=O)NC1CCCC1)C1CC1 | 5.2
SMILES | TbREL1 primary | others
Nc1ccc(-c2nc3ccc([N+](=O)[O-])cc3[nH]2)cc1 | 3.0
Cc1ccccc1N1CCN(C(=O)CN2C(=O)CC(C)(C)S(=O)(=O)c3ccccc32)CC1 | -4.3
Cc1ccc(CN2CCCCC(NC(=O)Nc3ccccc3F)C2=O)cc1 (stereo not drawn) | -0.8
COc1ccc(CNCCC(c2ccccc2)c2ccc(OC(C)C)cc2)cc1OC (stereo not drawn) | 10.1
COc1ccc2c3c([nH]c2c1)[C@]1(CCNC=O)Nc2ccccc2C1=NCC3 | 11.5* | TbREL1 confirm=-0.3
COc1cc2c(cc1OC)C(c1ccc(-c3ccc(Cl)cc3Cl)o1)=NCC2 | 5.7
COc1ccc(C(=O)N2CCn3c2nc2ccccc23)cc1 | -0.3
Nc1nnc(SCC(=O)c2ccc3ccccc3c2)s1 | -2.4
CCOc1ccc(-n2c(SCC(=O)Nc3ccc4cn[nH]c4c3)nnc2-c2ccc(C(C)(C)C)cc2)cc1 | -2.1
O=C(Nc1cccc(F)c1)OC1CC2CC1[C@H]1CCCCN1[C@H]2Cc1ccccc1 (stereo partly drawn) | 8.0
O=C(NCCc1c[nH]c2ccccc12)OCc1cn(Cc2ccccc2C(F)(F)F)nn1 | -5.2
CCC1CCCCN1C(=O)n1ncc(C(O)(c2ccccc2)c2ccccc2)n1 (stereo not drawn) | -3.3
COC(=O)C1=C(C)N(Cc2ccccc2C(F)(F)F)C(=NCc2ccccc2)NC1c1cccc(F)c1 (stereo not drawn) | 14.7* | TbREL1 confirm=20.0*
C[C@H]1CCCN1c1ccc2c(c1)OCCCN(C1CC1)S2(=O)=O | 3.4
CN(CC(=O)Nc1cccc(F)c1)CC(=O)Nc1cccc2ccccc12 | -0.6
CSCCC(NC(=O)COc1ccccc1)C(=O)N1CCN(c2ccccc2O)CC1 (stereo not drawn) | 41.9* | TbREL1 confirm=3.0
CCn1c(Cc2cccs2)nnc1SCC(=O)Nc1ccc2c(c1)OCCO2 | 0.3
C=CCn1c(SCC(=O)c2ccc(F)cc2)nnc1-c1ccc(F)cc1 | -6.0
COc1cc([N+](=O)[O-])cc(/C=N/NC(=O)Cn2nc(C)cc2C)c1O | 17.2* | TbREL1 confirm=3.9
CCOC(=O)C1CCN(C(=O)C(CCSC)NC(=O)COc2ccccc2)CC1 (stereo not drawn) | -5.8
O=[N+]([O-])c1cncc2[nH]cnc12 | -0.9
Cn1c(=O)c2cc(S(=O)(=O)N3CCN(c4ccccc4Cl)CC3)ccc2n(C)c1=O | 5.2
CCOc1ccc(CCNC(=O)c2cc3sccc3n2Cc2ccccc2)cc1OCC | -1.0
